# According to PubChem BioAssay (Tox21):
# Inconclusive results are not listed. Active and inactive are the calls of the source. Calls come from the whole dose curve; as a rule, active = well fitted cell-killing curve with a large enough effect in the repeat runs; inconclusive = weak or mixed curves, or effect the other way; inactive = flat fitted curve, though single readings scatter.
# Assay: qHTS assay to identify small molecule antagonists of the androgen receptor (AR) signaling pathway using the MDA cell line - cell viability counter screen (AID 743041; note: nearly all actives have a fitted effect of over 45% in size)
# Settings: MDA-kb2 viability, CellTiter-Fluor, 16 h, cells co-treated with R1881 androgen agonist; series mostly up to 70.3 µM; viability change, negative = cytotoxic: at the top concentration
# Excerpt: National Center for Advancing Translational Sciences [NCATS]
# NIH Chemical Genomics Center [NCGC]
# U.S. Environmental Protection Agency [EPA]
# National Institutes of Environmental Health Sciences [NIEHS]
# National Toxicology Program [NTP]
# U.S. Food and Drug Administration [FDA]
# Androgen receptor (AR), a nuclear hormone receptor, plays a critical role in AR-dependent prostate cancer and other androgen related diseases. Endocrine disrupting chemicals (EDCs) and their interactions with steroid hormone receptors like AR may cause disruption of normal endocrine function as well as interfere with metabolic homeostasis, reproduction, developmental and behavioral functions. To identify the compounds that inhibit AR signaling, MDA-kb2 AR-luc cell line (from ATCC, deposited by Wilson et al.) was used to screen the Tox21 10K compound library. MDA-kb2 AR-luc cell line is human breast carcinoma cell line that was stably transfected with a luciferase reporter gene under control of the MMTV promoter containing response elements for both androgen receptor (AR) and glucocorticoid receptor (GR). The cytotoxicity of the Tox21 compound library against the MDA-kb2 AR-luc cell line was tested in parallel by measuring the cell viability using CellTiter-Fluor assay (Promega, Madison, WI) in the same wells.
# Tox21 Assay Protocol Summary:
# MDA-kb2 AR-luc cells were dispensed at 3,000 cells/4 uL/well of culture medium into white wall/solid-bottom 1536-well plates using a Multidrop Combi (ThermoFisher Scientific, Waltham, MA) dispenser. After the assay plates were incubated at a 37C and 0% CO2 for 5 hr, 23 nL of compounds dissolved in DMSO, positive controls or DMSO only was transferred to the assay plate by a Pintool station (Kalypsys, San Diego, CA), followed by addition of 1 uL of agonist (R1881) in culture medium using a Bioraptr Flying Reagent Dispenser (FRD) workstation (Beckman Coulter, Indianapolis, IN, USA). The plates were incubated at a 37C and 0% CO2 for 16 h. After 15.5 h incubation, 1uL of CellTiter-Fluor reagent (Promega) was added using a Bioraptr FRD to each plate for measuring cytotoxicity. The fluorescence intensity was quantified on a ViewLux plate reader (PerkinElmer, Shelton, CT) following 30 min incubation at 37C and 0% CO2.
# % is set by controls: 0 for no effect and ±100 for the full control effect; potency is the fitted concentration of half-maximal effect.
SMILES,Potency,"viability change, negative = cytotoxic"
C=CC1(C)OC(=O)N(c2cc(Cl)cc(Cl)c2)C1=O (stereo not given),inactive,
Oc1ccc(Cc2ccc(O)cc2)cc1,,7.99% [at 95 µM] (inactive)
O=C(Cl)C(Cl)Cl,,6.29% (inactive)
C=C1CC[C@@]2(O)[C@H]3Cc4ccc(O)c5c4[C@@]2(CCN3CC2CC2)[C@H]1O5,,2.66% (inactive)
CC1=C2[C@H]3OC(=O)[C@@H](C)[C@@H]3CC[C@@]2(C)C=CC1=O,,-10.6% (inactive)
N[C@@H](Cc1ccc(Oc2cc(I)c(O)c(I)c2)c(I)c1)C(=O)O,,-2.69% (inactive)
N#CN,inactive,
CC[C@H](O)C(C[C@H](C)N(C)C)(c1ccccc1)c1ccccc1,,-2.43% [at 95 µM] (inactive)
C[C@]12C=CC(=O)C=C1CC[C@@H]1[C@@H]2CC[C@@]2(C)[C@H]1CC[C@]2(C)O,,-0.251% (inactive)
CC(C)[N+](C)(CCC(C(N)=O)(c1ccccc1)c1ccccc1)C(C)C,,4.3% [at 32.5 µM] (inactive)
CON(C)C(=O)Nc1ccc(Br)c(Cl)c1,,4.56% (inactive)
CC(Cl)(Cl)Cl,,-0.622% (inactive)
Clc1ccc(C(Cl)(Cl)Cl)cn1,,1.96% (inactive)
COC1=CC(=O)O[C@@H](/C=C/c2ccccc2)C1,,-1.2% [at 95 µM] (inactive)
C/C(=N\NC(=O)Nc1cc(F)cc(F)c1)c1ncccc1C(=O)O,,-0.625% (inactive)
Cn1c(CCCC(=O)O)nc2cc(N(CCCl)CCCl)ccc21,,-16.4% (inactive)
CCC(C)(C#N)N=NC(C)(C#N)CC (stereo not given),,-2.15% (inactive)
CCOP(=S)(OCC)Oc1ccc(Cl)cc1Cl,,-0.229% (inactive)
ClCOCCl,,-4.21% [at 95 µM] (inactive)
CC(Cc1ccccc1)NCCn1cnc2c1c(=O)n(C)c(=O)n2C (stereo not given),,10.4% (inactive)

SMILES,Potency,"viability change, negative = cytotoxic"
CCOP(=S)(OCC)SCCl,,9.82% (inactive)
O=P(O)(O)c1ccccc1,,21.2% (inactive)
CC(C)(C)c1cc(O)ccc1O,inactive,
CCOC(=O)CCl,,3.76% (inactive)
CCC(=O)OC1(c2ccccc2)CCN(C)CC1,,-6.46% [at 95 µM] (inactive)
COc1ccccc1OC,,-1.62% (inactive)
C#CCOC(=O)/C=C(C)/C=C/CC(C)CCCC(C)C (stereo not given),,0.398% (inactive)
CC(C)N(Cc1ccccc1)C(=O)C(C)(C)C,,7.77% (inactive)
CN(CCO)CCO,,36.5% [at 95 µM] (inactive)
CC(O)CCl (stereo not given),,1.99% (inactive)
CS(=O)(=O)c1ccc(C(=O)C2C(=O)CCCC2=O)c(Cl)c1COCC(F)(F)F,,-0.424% (inactive)
CC(C)(C1CCC(O)CC1)C1CCC(O)CC1 (stereo not given),,-2.94% (inactive)
NC1(c2ccccc2)CCCCC1,,-26.4% (inactive)
CCC1(c2cccc(O)c2)CCCCN(C)C1 (stereo not given),,8.23% [at 32.5 µM] (inactive)
Cc1ccc(S(=O)(=O)N[C@@H](CCCCN)C(=O)CCl)cc1,21.1 µM (active),
O=C(CCl)NCO,,-2.26% (inactive)
O=[N+]([O-])CCO,,0.0405% [at 95 µM] (inactive)
Cc1cc(OC(=O)N(C)C)nn1C(=O)N(C)C,,6.25% (inactive)
Oc1ccc2c3c1O[C@H]1[C@@H](O)C=C[C@H]4[C@@H](C2)NCC[C@@]341,,6.86% [at 95 µM] (inactive)
C=CC=O,,11.3% [at 95 µM] (inactive)
